Compound in the assay: CC1Cc2ccccc2N1C(=O)C1CCCN(C1)C(=O)CCl (mixture of isomers) [TRIM25 ligand 11 (diastereomer mixture)]
Briefly: probe-labelled cysteine peptide fold change vs DMSO (competition) (log2 fold change); higher = less target engagement (more negative = stronger competition). The conditions noted are these: THP-1, incubation time: 4 h.

The record followed here is the supplement of paper PMC12067093, “Discovery and optimisation of a covalent ligand for TRIM25 and its application to targeted protein ubiquitination” (Chemical Science, 2025).

The full data set covers some 21,000 targets. This sample favours those with the largest changes.
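Note: competitive chemoproteomic profiling in live THP-1 cells with an iodoacetamide desthiobiotin (IA-DTB) probe, comparing probe-labelled peptide intensities in compound-treated cells against DMSO-treated controls.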

Sequence of UniProt Q8TAQ2 (Q8TAQ2 whole entry, looked up): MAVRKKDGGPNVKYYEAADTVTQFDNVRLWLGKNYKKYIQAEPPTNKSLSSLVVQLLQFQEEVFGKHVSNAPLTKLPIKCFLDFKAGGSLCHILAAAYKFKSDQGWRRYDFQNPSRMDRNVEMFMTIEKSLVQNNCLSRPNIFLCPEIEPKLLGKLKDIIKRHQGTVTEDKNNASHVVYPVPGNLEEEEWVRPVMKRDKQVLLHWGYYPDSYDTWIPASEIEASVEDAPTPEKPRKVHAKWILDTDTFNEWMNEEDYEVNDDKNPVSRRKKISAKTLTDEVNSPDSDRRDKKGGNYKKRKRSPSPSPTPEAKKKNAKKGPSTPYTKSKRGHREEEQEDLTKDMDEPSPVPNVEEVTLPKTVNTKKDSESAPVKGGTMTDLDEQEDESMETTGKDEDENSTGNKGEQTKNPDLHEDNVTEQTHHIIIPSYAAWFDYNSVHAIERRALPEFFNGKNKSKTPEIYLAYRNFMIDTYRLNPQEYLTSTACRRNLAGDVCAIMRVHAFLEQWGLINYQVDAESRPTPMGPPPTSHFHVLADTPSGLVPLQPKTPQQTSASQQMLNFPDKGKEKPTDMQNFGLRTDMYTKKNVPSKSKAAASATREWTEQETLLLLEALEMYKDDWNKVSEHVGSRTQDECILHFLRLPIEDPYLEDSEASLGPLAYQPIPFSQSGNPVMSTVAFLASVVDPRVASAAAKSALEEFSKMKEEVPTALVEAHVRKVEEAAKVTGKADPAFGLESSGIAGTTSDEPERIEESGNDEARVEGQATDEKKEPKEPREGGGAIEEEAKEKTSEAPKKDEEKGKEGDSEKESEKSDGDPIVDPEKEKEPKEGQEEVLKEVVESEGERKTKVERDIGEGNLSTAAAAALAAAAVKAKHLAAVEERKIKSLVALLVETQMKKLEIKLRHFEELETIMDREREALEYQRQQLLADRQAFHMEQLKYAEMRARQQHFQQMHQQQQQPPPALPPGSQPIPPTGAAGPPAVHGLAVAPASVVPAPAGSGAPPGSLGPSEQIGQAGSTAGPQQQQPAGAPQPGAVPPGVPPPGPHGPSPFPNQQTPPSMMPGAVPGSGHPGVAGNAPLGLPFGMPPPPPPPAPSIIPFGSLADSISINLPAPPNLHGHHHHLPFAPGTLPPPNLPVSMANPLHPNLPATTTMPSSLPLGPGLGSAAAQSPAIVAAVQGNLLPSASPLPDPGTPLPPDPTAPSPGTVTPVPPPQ
Sequence of UniProt Q9Y230 (Q9Y230 whole entry, looked up): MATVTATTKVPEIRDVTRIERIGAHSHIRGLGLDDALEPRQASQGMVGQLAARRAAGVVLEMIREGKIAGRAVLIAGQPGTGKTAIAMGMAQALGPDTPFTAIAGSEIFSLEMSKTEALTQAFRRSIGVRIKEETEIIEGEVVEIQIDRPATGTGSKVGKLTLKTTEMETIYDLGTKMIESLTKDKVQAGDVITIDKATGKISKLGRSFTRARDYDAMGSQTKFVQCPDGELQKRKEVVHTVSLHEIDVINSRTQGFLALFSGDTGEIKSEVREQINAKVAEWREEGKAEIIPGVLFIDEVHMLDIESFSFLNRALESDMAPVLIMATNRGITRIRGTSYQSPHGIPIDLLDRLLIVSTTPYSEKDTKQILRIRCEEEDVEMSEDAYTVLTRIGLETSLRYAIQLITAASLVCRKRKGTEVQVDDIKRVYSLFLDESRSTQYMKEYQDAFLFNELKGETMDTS
Sequence of UniProt Q8NEM2 (Q8NEM2 whole entry, looked up): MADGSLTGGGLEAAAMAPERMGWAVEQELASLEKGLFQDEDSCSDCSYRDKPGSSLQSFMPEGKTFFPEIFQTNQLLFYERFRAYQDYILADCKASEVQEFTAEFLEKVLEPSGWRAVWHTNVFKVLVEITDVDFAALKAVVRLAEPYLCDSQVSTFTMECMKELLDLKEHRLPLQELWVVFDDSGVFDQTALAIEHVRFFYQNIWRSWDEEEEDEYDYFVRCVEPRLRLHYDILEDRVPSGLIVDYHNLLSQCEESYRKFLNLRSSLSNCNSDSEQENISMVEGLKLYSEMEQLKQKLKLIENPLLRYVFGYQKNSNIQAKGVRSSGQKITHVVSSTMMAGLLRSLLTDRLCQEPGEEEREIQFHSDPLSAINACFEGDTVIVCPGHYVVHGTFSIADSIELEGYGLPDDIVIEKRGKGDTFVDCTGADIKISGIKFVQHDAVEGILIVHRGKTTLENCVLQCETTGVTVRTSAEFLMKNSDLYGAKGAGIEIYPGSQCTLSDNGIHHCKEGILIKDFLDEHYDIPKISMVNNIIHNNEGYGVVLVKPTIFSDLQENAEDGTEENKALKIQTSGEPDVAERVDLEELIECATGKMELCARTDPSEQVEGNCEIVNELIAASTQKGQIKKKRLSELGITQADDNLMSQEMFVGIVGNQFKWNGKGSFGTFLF
Sequence of UniProt Q15758 (Q15758 whole entry, looked up): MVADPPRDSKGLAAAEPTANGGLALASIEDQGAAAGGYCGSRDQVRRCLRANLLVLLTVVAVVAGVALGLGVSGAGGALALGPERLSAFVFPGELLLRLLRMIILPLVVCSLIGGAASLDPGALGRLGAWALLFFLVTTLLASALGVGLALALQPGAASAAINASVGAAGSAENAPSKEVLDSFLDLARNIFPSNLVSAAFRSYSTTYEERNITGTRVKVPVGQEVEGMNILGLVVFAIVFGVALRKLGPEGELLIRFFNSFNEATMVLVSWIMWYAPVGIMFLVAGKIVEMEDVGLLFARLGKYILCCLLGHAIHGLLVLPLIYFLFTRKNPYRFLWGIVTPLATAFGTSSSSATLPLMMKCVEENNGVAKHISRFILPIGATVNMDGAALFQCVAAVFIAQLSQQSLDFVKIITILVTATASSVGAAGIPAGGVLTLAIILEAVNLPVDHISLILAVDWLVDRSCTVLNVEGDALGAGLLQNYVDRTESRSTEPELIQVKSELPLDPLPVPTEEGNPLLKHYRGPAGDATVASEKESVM
Sequence of UniProt Q13485 (Q13485 whole entry, looked up): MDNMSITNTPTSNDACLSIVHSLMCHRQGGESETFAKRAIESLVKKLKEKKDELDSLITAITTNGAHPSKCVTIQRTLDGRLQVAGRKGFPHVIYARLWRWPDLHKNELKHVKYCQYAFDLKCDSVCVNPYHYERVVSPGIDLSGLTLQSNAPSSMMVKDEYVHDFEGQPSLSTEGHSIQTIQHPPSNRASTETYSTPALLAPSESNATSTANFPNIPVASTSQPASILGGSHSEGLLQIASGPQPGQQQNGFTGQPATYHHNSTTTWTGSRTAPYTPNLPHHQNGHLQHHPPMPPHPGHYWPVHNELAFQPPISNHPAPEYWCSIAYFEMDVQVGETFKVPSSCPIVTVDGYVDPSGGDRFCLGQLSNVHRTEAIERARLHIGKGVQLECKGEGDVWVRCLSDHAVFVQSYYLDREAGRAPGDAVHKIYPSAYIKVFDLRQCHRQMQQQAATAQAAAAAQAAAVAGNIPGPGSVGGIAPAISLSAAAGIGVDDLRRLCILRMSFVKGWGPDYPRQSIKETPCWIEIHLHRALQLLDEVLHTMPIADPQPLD
Sequence of UniProt Q5K651 (Q5K651 whole entry, looked up): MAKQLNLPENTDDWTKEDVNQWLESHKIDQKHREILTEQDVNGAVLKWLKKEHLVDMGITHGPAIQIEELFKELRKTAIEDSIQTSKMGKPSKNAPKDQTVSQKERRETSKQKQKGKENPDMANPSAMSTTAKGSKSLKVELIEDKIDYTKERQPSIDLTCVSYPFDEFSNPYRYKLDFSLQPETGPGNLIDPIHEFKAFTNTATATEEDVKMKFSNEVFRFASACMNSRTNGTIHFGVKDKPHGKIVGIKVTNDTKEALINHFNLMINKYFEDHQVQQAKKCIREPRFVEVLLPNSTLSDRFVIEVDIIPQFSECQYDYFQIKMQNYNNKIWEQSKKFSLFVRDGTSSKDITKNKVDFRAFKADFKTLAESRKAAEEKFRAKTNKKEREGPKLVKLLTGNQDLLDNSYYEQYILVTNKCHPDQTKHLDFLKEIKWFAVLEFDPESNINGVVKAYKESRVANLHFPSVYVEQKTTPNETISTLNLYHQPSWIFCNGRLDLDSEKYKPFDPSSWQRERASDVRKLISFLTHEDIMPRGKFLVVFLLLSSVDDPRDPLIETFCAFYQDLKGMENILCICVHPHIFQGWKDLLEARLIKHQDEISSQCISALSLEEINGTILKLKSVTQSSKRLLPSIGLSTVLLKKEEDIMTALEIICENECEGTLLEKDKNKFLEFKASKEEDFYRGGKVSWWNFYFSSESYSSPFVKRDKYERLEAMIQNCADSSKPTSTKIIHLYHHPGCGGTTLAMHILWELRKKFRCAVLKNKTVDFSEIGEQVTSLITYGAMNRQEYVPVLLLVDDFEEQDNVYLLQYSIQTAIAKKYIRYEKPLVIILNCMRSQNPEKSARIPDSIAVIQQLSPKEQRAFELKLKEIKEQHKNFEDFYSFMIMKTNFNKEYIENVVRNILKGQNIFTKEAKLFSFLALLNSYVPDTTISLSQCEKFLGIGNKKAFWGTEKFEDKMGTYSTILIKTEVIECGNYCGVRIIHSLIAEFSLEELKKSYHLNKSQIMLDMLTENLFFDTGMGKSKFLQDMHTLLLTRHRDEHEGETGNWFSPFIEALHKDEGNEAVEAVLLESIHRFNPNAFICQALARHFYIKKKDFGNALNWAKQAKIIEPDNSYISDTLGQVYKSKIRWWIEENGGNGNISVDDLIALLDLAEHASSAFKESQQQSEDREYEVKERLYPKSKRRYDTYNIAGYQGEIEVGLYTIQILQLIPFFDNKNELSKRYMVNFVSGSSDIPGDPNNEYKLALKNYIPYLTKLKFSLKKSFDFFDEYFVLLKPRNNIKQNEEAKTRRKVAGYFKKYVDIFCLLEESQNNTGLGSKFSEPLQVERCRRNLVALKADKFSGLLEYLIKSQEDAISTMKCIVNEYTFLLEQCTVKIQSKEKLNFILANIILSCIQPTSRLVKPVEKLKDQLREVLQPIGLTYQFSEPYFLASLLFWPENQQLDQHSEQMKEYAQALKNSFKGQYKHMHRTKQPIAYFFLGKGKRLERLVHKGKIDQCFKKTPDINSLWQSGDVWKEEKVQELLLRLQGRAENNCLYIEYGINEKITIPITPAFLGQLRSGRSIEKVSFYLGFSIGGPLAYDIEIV

On to “RRP12_Q5JTH9_673_GCQAEADRAEVSR (UniProt Q5JTH9)”, for which the “probe-labelled cysteine peptide fold change” value is 0.0652 (10 µM) and -0.00566 (50 µM).
The like results for “RUFY1_Q96T51_692_VCDSCHTLLLQR (UniProt Q96T51)” were, in that order, 0.114 and -0.0564.
The like results for “SNRPD2_P62316_63_HCNMVLENVK (UniProt P62316)” were, in that order, -0.117 and -0.0606.
With “SMAD4_Q13485_391_GVQLECK (UniProt Q13485)”, the “probe-labelled cysteine peptide fold change” value reads like this: (10 µM) 0.0468; (50 µM) 0.21.
The like results for “SETDB1_Q15047_1207_QFYDGEESCYIIDAK (UniProt Q15047)” were, in that order, -0.0777 and -0.0706.
The like results for “RPS6KA3_P51812_436_EDIGVGSYSVCK<|>RPS6KA2_Q15349_429_EDIGVGSYSVCK (UniProt Q15349+P51812)” were, in that order, -0.0733 and -0.656.
In the same order, the values of “SEC13_P55735_77_GHEGPVWQVAWAHPMYGNILASCSYDR (UniProt P55735)” are -0.107 and -0.123.
Turning to “RSF1_Q96T23_1311_IETDEEESCDNAHGDANQPAR (UniProt Q96T23)”, the “probe-labelled cysteine peptide fold change” value is, setting by setting: (10 µM) 0.0514; (50 µM) 0.0946.
In the same order, the values of “RPP40_O75818_235_DLQCPVLQSSELEGTPEVSCR (UniProt O75818)” are 0.892 and 0.729.
In the same order, the values of “RUVBL2_Q9Y230_227_FVQCPDGELQK (UniProt Q9Y230)” are 0.151 and -0.0879.
The like results for “SLC7A7_Q9UM01_349_EGHLPDAICMIHVER (UniProt Q9UM01)” were, in that order, 0.0357 and 0.0274.
For the target “SMARCC1_Q92922_761_VDPTYGLESSCIAGTGPDEPEKLEGAEEEK (UniProt Q92922)”, the “probe-labelled cysteine peptide fold change” value (10 µM) was -0.397 and the “probe-labelled cysteine peptide fold change” value (50 µM) was -0.234.
The like results for “SAMD9_Q5K651_975+979_TEVIECGNYCGVR (UniProt Q5K651)” were, in that order, 0.388 and 0.22.
For “SMC1A_Q14683_781_MNQVEDEVFEEFCR (UniProt Q14683)”, the “probe-labelled cysteine peptide fold change” value turned out to be 0.0344 (10 µM) and 0.0302 (50 µM).
In the same order, the values of “RRP12_Q5JTH9_102_SSGTFLSGLSDCTNVTFSK (UniProt Q5JTH9)” are 0.0888 and 0.0733.
On to “SLC1A5_Q15758_467_SCTVLNVEGDALGAGLLQNYVDR (UniProt Q15758)”, for which the “probe-labelled cysteine peptide fold change” value was -0.0169 (10 µM) and 0.588 (50 µM).
The like results for “SPATA5_Q8NB90_459_HPSIIFIDELDALCPK (UniProt Q8NB90)” were, in that order, -0.0102 and -0.321.
“RREB1_Q92766_291_DAMGRPFIQNNPSIPAGFHDLGFTDFSCR (UniProt Q92766)”: the “probe-labelled cysteine peptide fold change” value by setting is: (10 µM) -0.104; (50 µM) -0.0626.
In the case of “RTCB_Q9Y3I0_485_NVTDVVNTCHDAGISK (UniProt Q9Y3I0)”, the “probe-labelled cysteine peptide fold change” value was -0.0281 (10 µM) and -0.0777 (50 µM).
On to “SLC25A16_P16260_246_THVNLLCGGVAGAIAQTISYPFDVTR (UniProt P16260)”, for which the “probe-labelled cysteine peptide fold change” value by setting is: (10 µM) 0.365; (50 µM) 0.384.
Consider “SEC16A_O15027_1293_YWCDAEYDAYR (UniProt O15027)”, for which the “probe-labelled cysteine peptide fold change” value runs as follows: (10 µM) -0.117; (50 µM) -0.311.
As to “SRD5A3_Q9H8P0_238_AGVVIHCNHR (UniProt Q9H8P0)”, the “probe-labelled cysteine peptide fold change” value is 0.00183 (10 µM) and -0.036 (50 µM).
In the same order, the values of “SP110_Q9HB58_327_DDSTCNSTVETR (UniProt Q9HB58)” are 0.0292 and -0.106.
In the same order, the values of “SMG7_Q92540_537_NLSNNCDTGEKPVVTFK (UniProt Q92540)” are -0.036 and -0.226.
The like results for “SMARCC2_Q8TAQ2_80_CFLDFK (UniProt Q8TAQ2)” were, in that order, -0.00468 and 0.128.
Regarding “SMU1_Q2TAY7_219_SHVECAR (UniProt Q2TAY7)”, the “probe-labelled cysteine peptide fold change” value (10 µM) turned out to be 0.194 and the “probe-labelled cysteine peptide fold change” value (50 µM) amounted to 0.11.
The like results for “SAR1B_Q9Y6B6_102_NYLPAINGIVFLVDCADHER (UniProt Q9Y6B6)” were, in that order, 0.177 and 0.151.
“SATB2_Q9UPW6_159_IQLQSCSK (UniProt Q9UPW6)”: the “probe-labelled cysteine peptide fold change” value is 0.071 (10 µM) and -0.00125 (50 µM).
In the case of “SON_P18583_1551_EMEHNTVCAAGTSPVGEIGEEK (UniProt P18583)”, the “probe-labelled cysteine peptide fold change” value was 0.0276 (10 µM) and -0.264 (50 µM).
Consider “SIRT6_Q8N6T7_141_LAELHGNMFVEECAK (UniProt Q8N6T7)”, for which the “probe-labelled cysteine peptide fold change” value was 0.087 (10 µM) and 0.00561 (50 µM).
The like results for “SHCBP1_Q8NEM2_591_VDLEELIECATGK (UniProt Q8NEM2)” were, in that order, 0.088 and -0.228.
The like results for “SLC7A6OS_Q96CW6_62_AAENNVFHLVATVCSQEEPVQPLLR (UniProt Q96CW6)” were, in that order, -0.0977 and -0.671.
